Here are results for 21 sequences from paper PMC5700166.

What all share (assay): protein-binding microarray (PBM); PBM: ~300 nM protein, 6 mM HEPES pH 7.8, 80 mM KCl, 0.5 mM EDTA, 0.5 mM EGTA, 6% glycerol, 35 ng/ul poly-dIdC, 1% milk, 1 h, room temperature; Ap Aiptasia and Nv Nematostella (sea anemones) / Co Capsaspora / Aq Amphimedon (sponge) / Dm Drosophila / Hu human; RHD is the Rel homology domain; high values mean tight binding
Common to all, as to settings: dsDNA, one strand shown

The target in one assay is T1, GST-Dm-Relish (Drosophila melanogaster, UniProt Q94527 99-473).
T1 sequence: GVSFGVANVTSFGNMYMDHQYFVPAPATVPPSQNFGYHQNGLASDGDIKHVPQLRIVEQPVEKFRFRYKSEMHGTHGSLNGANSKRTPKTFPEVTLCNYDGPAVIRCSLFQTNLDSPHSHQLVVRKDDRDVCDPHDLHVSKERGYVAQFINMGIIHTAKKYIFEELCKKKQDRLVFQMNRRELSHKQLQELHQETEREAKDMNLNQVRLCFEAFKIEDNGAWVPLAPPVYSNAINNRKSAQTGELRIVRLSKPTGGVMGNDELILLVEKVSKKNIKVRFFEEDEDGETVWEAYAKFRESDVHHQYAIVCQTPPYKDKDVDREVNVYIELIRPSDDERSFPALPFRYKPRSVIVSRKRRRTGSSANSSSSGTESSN

Another assay deals with T2, GST-Aq-NF-kB (Amphimedon queenslandica, UniProt A9Y5G7 2-389).
T2 sequence: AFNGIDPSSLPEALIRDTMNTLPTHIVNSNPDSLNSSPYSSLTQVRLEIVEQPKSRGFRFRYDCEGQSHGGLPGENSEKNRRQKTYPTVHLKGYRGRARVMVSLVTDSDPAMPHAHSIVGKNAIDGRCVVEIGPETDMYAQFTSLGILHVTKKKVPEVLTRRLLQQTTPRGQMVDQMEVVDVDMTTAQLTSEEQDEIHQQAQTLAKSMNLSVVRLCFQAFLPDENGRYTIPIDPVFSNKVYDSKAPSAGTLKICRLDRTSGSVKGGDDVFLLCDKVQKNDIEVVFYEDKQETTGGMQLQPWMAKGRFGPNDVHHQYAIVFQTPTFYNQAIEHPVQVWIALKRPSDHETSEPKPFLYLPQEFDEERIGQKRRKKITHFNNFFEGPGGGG

The target in another assay is GST-Hu-p50 (Homo sapiens, UniProt P19838 7-356).
Chain of GST-Hu-p50 (P19838 7-356): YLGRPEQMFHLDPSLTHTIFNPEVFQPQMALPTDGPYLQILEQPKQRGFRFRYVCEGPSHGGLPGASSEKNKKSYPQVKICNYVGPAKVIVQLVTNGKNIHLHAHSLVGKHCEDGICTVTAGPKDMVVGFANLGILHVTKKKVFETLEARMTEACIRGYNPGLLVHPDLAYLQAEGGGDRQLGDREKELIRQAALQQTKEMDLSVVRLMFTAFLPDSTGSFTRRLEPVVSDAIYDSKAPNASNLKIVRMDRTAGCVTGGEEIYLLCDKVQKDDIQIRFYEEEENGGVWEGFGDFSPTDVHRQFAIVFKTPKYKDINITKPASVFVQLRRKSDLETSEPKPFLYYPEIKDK
The next assay has as its target T3, GST-Co-NF-kB (Capsaspora owczarzaki, UniProt F1ARL5 200-546).
T3 sequence: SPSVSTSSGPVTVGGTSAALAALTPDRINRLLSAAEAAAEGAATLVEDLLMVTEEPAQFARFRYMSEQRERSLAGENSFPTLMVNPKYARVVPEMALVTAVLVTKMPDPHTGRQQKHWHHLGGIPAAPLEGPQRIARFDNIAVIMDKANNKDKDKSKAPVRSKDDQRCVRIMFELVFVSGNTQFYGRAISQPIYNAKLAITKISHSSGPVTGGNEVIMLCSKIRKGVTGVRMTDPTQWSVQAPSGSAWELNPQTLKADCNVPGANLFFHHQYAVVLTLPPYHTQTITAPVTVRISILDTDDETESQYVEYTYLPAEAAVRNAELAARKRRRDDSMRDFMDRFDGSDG

Another assay has as its target T4, GST-Ap-NF-kB RHD (Exaiptasia pallida (Aiptasia), UniProt A0A913YAJ5 2-422).
T4 sequence: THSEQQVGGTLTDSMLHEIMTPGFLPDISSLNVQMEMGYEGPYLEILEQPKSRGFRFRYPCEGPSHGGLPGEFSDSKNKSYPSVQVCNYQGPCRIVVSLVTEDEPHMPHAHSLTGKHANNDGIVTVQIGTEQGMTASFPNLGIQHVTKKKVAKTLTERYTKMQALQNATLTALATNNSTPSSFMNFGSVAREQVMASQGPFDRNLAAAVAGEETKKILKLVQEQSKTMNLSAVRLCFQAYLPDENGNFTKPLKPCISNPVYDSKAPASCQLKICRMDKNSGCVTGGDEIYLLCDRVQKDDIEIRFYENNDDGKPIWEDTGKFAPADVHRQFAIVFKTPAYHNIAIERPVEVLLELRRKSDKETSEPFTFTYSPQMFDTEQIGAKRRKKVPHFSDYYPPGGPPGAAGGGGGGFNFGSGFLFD

The target of assay [1] is T5, GST-Nv-NF-kB (Cys allele) (Nematostella vectensis, UniProt E5G601 2-411).
T5 sequence: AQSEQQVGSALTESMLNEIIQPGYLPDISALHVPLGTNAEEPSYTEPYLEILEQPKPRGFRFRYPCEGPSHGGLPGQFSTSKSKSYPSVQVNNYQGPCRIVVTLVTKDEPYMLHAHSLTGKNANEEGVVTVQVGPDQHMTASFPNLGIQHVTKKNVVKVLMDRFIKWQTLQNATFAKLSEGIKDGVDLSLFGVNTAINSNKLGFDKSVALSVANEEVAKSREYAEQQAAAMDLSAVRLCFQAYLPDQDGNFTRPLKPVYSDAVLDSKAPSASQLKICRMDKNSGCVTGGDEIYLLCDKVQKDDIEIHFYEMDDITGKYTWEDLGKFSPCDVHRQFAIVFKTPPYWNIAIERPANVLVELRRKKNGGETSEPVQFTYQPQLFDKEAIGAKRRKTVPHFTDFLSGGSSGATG

Assay [2] concerns the target T6, GST-Nv-NF-kB (Ser allele) (Nematostella vectensis, UniProt A7UNT2 2-411).
T6 sequence: T5 sequence with Q21R, C66S, S207N, E215Q, V217A, E225K, A268E, D399E

Positions count from the first letter of the chain named.

Regarding “CCGATTAACATCACAAAAAATCCTGATGTTAATCGGGTCTTGATTCGCTTGACGCTGCTG”, the binding signal was found to be 1.98 z-score with GST-Dm-Relish, 1.44 z-score with GST-Aq-NF-kB and 1.98 z-score in the assay with GST-Hu-p50.
For “CCGATTAACATCAAAAATTCCAGTGATGTTAATCGGGTCTTGATTCGCTTGACGCTGCTG”, the binding signal worked out at 1.37 z-score with GST-Co-NF-kB, 1.57 z-score with GST-Dm-Relish, 1.48 z-score with GST-Aq-NF-kB and 1.08 z-score in the assay with GST-Hu-p50.
Consider “CCGATTAACATCACAAAAATTCCTGATGTTAATCGGGTCTTGATTCGCTTGACGCTGCTG”, for which the binding signal in the assay with GST-Dm-Relish was 2.38 z-score; in the assay with GST-Aq-NF-kB, 1.5 z-score; in the assay with GST-Hu-p50, 1.01 z-score.
For “CCGATTAACATCATAGTCCCATGTGATGTTAATCGGGTCTTGATTCGCTTGACGCTGCTG”, the binding signal in the assay with GST-Ap-NF-kB RHD worked out at 2.47 z-score; in assay [1], 2.41 z-score; in the assay with GST-Aq-NF-kB it was 2.36 z-score.
The like results for “CCGATTAACATCAGGAACCTCCCTGATGTTAATCGGGTCTTGATTCGCTTGACGCTGCTG” were, in that order, 1.92 z-score, 2.34 z-score and 4.17 z-score.
“CCGATTAACATCAAAAAATTTTCTGATGTTAATCGGGTCTTGATTCGCTTGACGCTGCTG”: the binding signal amounted to 1.98 z-score in assay [2], 2.72 z-score in the assay with GST-Dm-Relish, 1.49 z-score in the assay with GST-Aq-NF-kB and 2.15 z-score with GST-Hu-p50.
For the sequence “CCGATTAACATCAGTCCCTAAGCTGATGTTAATCGGGTCTTGATTCGCTTGACGCTGCTG”, the figures for the binding signal (with GST-Ap-NF-kB RHD; in assay [1]; in the assay with GST-Aq-NF-kB) were 1.75 z-score, 3.07 z-score and 4.16 z-score, respectively.
The corresponding values for “CCGATTAACATCAGTTGTCCCGCTGATGTTAATCGGGTCTTGATTCGCTTGACGCTGCTG” are 1.69 z-score, 1.89 z-score and 1.16 z-score.
The corresponding values for “CCGATTAACATCAGGAATTGCCCTGATGTTAATCGGGTCTTGATTCGCTTGACGCTGCTG” are 1.16 z-score, 2.2 z-score and 4.94 z-score.
For “CCGATTAACATCAGGAAATTTACTGATGTTAATCGGGTCTTGATTCGCTTGACGCTGCTG”, the binding signal with GST-Dm-Relish stood at 1.36 z-score; with GST-Aq-NF-kB it was 1.54 z-score; in the assay with GST-Hu-p50 it was 1.51 z-score.
The like results for “CCGATTAACATCAAAAAGTTTCCTGATGTTAATCGGGTCTTGATTCGCTTGACGCTGCTG” were, in that order, 2.43 z-score, 1.68 z-score and 1.42 z-score.
The like results for “CCGATTAACATCAGGAAACAACCTGATGTTAATCGGGTCTTGATTCGCTTGACGCTGCTG” were, in that order, 1.07 z-score, 2.89 z-score and 1.61 z-score.
With “CCGATTAACATCAGGACACTCCCTGATGTTAATCGGGTCTTGATTCGCTTGACGCTGCTG”, the binding signal in the assay with GST-Ap-NF-kB RHD was 1.81 z-score; in assay [1], 2.51 z-score; in the assay with GST-Aq-NF-kB, 5.35 z-score.
As for “CCGATTAACATCAAAATTCCGGGTGATGTTAATCGGGTCTTGATTCGCTTGACGCTGCTG”, the binding signal in the assay with GST-Co-NF-kB was 1.33 z-score; with GST-Dm-Relish, 1.53 z-score; in the assay with GST-Aq-NF-kB, 1.67 z-score; with GST-Hu-p50 it was 1.74 z-score.
As to “CCGATTAACATCAGGAACGTCCCTGATGTTAATCGGGTCTTGATTCGCTTGACGCTGCTG”, the binding signal with GST-Ap-NF-kB RHD turned out to be 3.25 z-score; in assay [1], 3.14 z-score; in the assay with GST-Aq-NF-kB, 5.01 z-score.
The corresponding values for “CCGATTAACATCAGGCACTTCCCTGATGTTAATCGGGTCTTGATTCGCTTGACGCTGCTG” are 1.15 z-score, 1.51 z-score and 3.6 z-score.
As for “CCGATTAACATCATGGGGCATGCTGATGTTAATCGGGTCTTGATTCGCTTGACGCTGCTG”, the binding signal came out at 1.18 z-score with GST-Ap-NF-kB RHD and 1.06 z-score with GST-Aq-NF-kB.
On to “CCGATTAACATCAGGAATTTTTATGATGTTAATCGGGTCTTGATTCGCTTGACGCTGCTG”, for which the binding signal in the assay with GST-Dm-Relish was determined as 1.94 z-score; in the assay with GST-Aq-NF-kB, 1.99 z-score; with GST-Hu-p50, 1.39 z-score.
As to “CCGATTAACATCAGGACCGTCCCTGATGTTAATCGGGTCTTGATTCGCTTGACGCTGCTG”, the binding signal amounted to 4.25 z-score with GST-Ap-NF-kB RHD, 3.73 z-score in assay [1] and 6.42 z-score in the assay with GST-Aq-NF-kB.
As for “CCGATTAACATCAAGAAAATTCCTGATGTTAATCGGGTCTTGATTCGCTTGACGCTGCTG”, the results for the binding signal in the assay with GST-Dm-Relish, with GST-Aq-NF-kB and with GST-Hu-p50 were 1.53 z-score, 1.97 z-score and 1.07 z-score, respectively.
For the sequence “CCGATTAACATCAGAAAGTTTCCTGATGTTAATCGGGTCTTGATTCGCTTGACGCTGCTG”, the binding signal was determined as 1.85 z-score in the assay with GST-Dm-Relish, 1.06 z-score in the assay with GST-Aq-NF-kB and 1.69 z-score with GST-Hu-p50.
